system: Human papillomavirus type 1a E7 protein (residues 1-88); assay: HPV1a E7 small-molecule binders, primary screen, biochemical, small-molecule microarray, residues 1-88, 635 nm (AID 1129); details: small-molecule microarray binding, fluorescence 635 nm; higher = more signal

Compared with `CCCN1C(=O)[C@@]2(CCS(=O)(=O)c3ccccc3)N=C(c3ccc(OCCCO)cc3)O[C@H]2c2ccccc21`, `[N-]=[N+]=NCc1ccccc1C[C@]1(C(N)=O)N=C(c2ccc(OCCCO)cc2)O[C@H]1c1ccccc1CN=[N+]=[N-]` is lower in composite z-score: 1.23 for the first, 0.974 for the second.

Going from `O=C(O)[C@@H]1Cc2c([nH]c3ccccc23)[C@@H](c2ccccc2)N1` to `C=CC[C@]1(C(=O)O)N=C(c2ccc(OCCCO)cc2)O[C@H]1c1ccccc1`, the composite z-score falls from 0.299 to -0.531.

Going from `C[C@@H]1CC[C@H]2C(=O)N3CCC[C@H]3C(=O)N2[C@H]1c1ccc(Br)cc1` to `O=C1C[C@@](C(=O)NC2CC2)(c2ccc([N+](=O)[O-])cc2)[C@@H](c2ccc(CO)cc2I)N1CC12CC3CC(CC(C3)C1)C2`, the composite z-score rises from -0.366 to 1.18.

Compared with `CCC#CCN(Cc1ccccc1Br)[C@H](/C=C/c1ccccc1)[C@@H](O)Cc1ccccc1`, `C=CCC(OC(C)=O)[C@@H]1[C@@H](N(Cc2ccc(-c3ccccc3)cc2)C(=O)c2ccc(-c3ccccc3)cc2)c2cc(OCCCO)ccc2N1C(=O)Cc1ccc(OC)cc1` (some centres undefined) is higher in composite z-score: -0.518 for the first, 0.328 for the second.

For `Cc1ccc(N2C(=O)c3ccccc3[C@@H](C(=O)NCC(F)(F)F)[C@@H]2c2ccc(CO)cc2)nc1`, the composite z-score was -2.06.
